# Lassa entry inh: qHTS for Inhibitors of binding or entry into cells for Lassa Virus | hit rate 1.2% among 300,000 | Potency, µM (titrated, usually from 37.9 µM), for the others: at the highest dose activity change, negative = inhibition, most hits filed as inhibitors | Lassa virus pseudotype entry inhibition, cell reporter; calls by dose curve; tested in HEK293 cells; also: potency is read from the fitted curve at half-maximal effect; nearly all actives have a fitted effect of over 50% in size
# FMDV antiviral: High Throughput Screening for Foot and Mouth Disease Virus Antivirals; Potency, µM (titrated, usually from 57.9 µM), for the others: at the top dose activity change, negative = inhibition, most hits filed as inhibitors; hit rate 1.2% among 410,000; FMDV antiviral cell-based qHTS; calls by dose curve; tested in HEK293T cells; also: read-out not given here; potency is read from the fitted curve at half-maximal effect; nearly all actives have a fitted effect of over 45% in size
# HCMV antiviral: qHTS Assay for inhibitors of the human cytomegalovirus (HCMV). HFF cells, HCMV-luciferase reporter, 72 h; hits give low values. activity change, negative = inhibition, % at 57.5 µM. hit rate 4.5% among 410,000. AID 1259415, 2018; in the data active = activity change below about -60%; inconclusive = no clear call, values can overlap the other calls; inactive = above about -39%
#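 Human foreskin fibroblasts infected with luciferase-reporter HCMV at MOI 1 PFU/cell, compounds at two doses. Luciferase measured 72 h post infection; normalized to buffer-only basal and Salinomycin (10uM) controls.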
# HCV inhibitor: qHTS Assay for Inhibitors of Hepatitis C Virus (HCV). hit rate 3.4% among 340,000. Potency, µM (titrated, usually from 41.8 µM), without a hit: top-dose activity change, negative = inhibition, actives largely listed as inhibitors. Huh7.5.1 HCVcc-Cre infection, luciferase reporter, 44 h; active = well fitted inhibition curve with a large enough effect; inconclusive = small, poorly fitted or top-dose-only effect, or another doubt; inactive = no such curve, though single readings can be large or run the other way; also: potency is read from the fitted curve at half-maximal effect
#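 Antiviral activity was scored by luciferase reporter output from cells infected with HCVcc-Cre (~0.5 moi) in presence of compound, 44 h infection period, cells seeded 1,000/well 4 h prior.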
# Marburg entry inh: qHTS for inhibitors of binding or entry into cells for Marburg Virus. Marburg virus pseudotyped entry inhibition, cell reporter. AID 540276, 2011. Potency, µM (doses to about 37.8 µM), without a hit: at the top dose activity change, negative = inhibition, usual class: inhibitors. hit rate 1.8% among 300,000; calls by dose curve; tested in HEK293 cells; also: potency is read from the fitted curve at half-maximal effect
# * marks the source's active call; other numbers are inactive results; u = inconclusive; x = no result shown; ! = a repeat was not active; [ ] = dose if it differs, or a comment. Only some compounds are listed: those with a hit (about 7.9% of all), similar ones and a draw of the others. % is scaled to controls: 0 for no effect and ±100 for the full control effect.
SMILES,Lassa entry inh,FMDV antiviral,HCMV antiviral,HCV inhibitor,Marburg entry inh
Cc1ccc(NC(=O)Cn2c(O)c(N=NC(N)=S)c3ccccc32)cc1,u,-24%,-17,u,8.9µM*
Cc1ccc(O)c(NC(=O)C2=CC(c3ccco3)=NS(=O)(=O)N2C)c1,-22%[46.1 µM],-16%,7,5%,-20%[46.1 µM]
Cc1cc(NC(c2ccc(Cl)cc2)c2ccc3cccnc3c2O)no1 (configuration not stated),u,-19%,-98*,2.5µM*,u
COc1ccc(NC(=O)C2(c3ccc(NC(=O)c4ccc(C)cc4)cc3)CCCC2)cc1,-5%,13%,25,0%,-1%
Cc1ccc(C(=O)OCC(=O)NCc2ccccc2)cc1S(=O)(=O)N1CCCCC1,x,-13%,-20,-5%,x
O=C(Nc1ccc(OC(F)(F)F)cc1)N1CCN(c2ccnc3cc(Cl)ccc23)CC1,x,u,-85*,11µM*,x
COc1cccc(N2CCN(C(=O)C3CCCN(S(=O)(=O)c4ccc5c(c4)oc(=O)n5C)C3)CC2)c1 (configuration not stated),3%[46.1 µM],u,-79*!,13µM*,-18%[46.1 µM]
COc1cccc(C(C(=O)NC(C)(C)C)N(Cc2ccco2)C(=O)CCC(=O)Nc2cc(C)on2)c1OC (configuration not stated),-1%[46.1 µM],62%,-37,-16%,u
CC1=NN(c2nc(-c3ccc(C)cc3)cs2)C(=O)C1N=Nc1ccc(C(N)=O)cc1 (configuration not stated),4.6µM*,-28%,u,2.8µM*,6.5µM*
CCN(CC)C(C)C(=O)Nc1c2c(cc3c1CCC3)CCC2 (configuration not stated),-13%,-18%,-21,-26%,15µM*
Nc1c(C(=O)c2ccc(F)cc2)sc(Nc2ccccc2F)c1S(=O)(=O)c1ccc(Br)cc1,-46%[46.1 µM],-18%,-71*,x,x
CCN(CC)CCCC(C)Nc1nccc2c(Cl)cccc12 (configuration not stated),u,-18%,-35,10µM*,u
Cc1cc(C)c(C(=O)COC(=O)CCNS(=O)(=O)c2c(Cl)cccc2Cl)cc1C,u,-6%,-10,1%,22%
CC(C)Oc1ccc(CNC(=O)c2ccccc2NC(=O)c2nsc3ccccc23)cc1,-4%[46.1 µM],0%,0,x,x
COc1cc(/C=N/NC(=O)c2ccc(CN(C)S(=O)(=O)c3ccc(C)cc3)cc2)ccc1O,u,u,9,u,u
O=C(N/N=C/c1ccc[nH]1)c1ccc(O)cc1,u,25%,-16,-5%,u
CC(=O)c1cccc(CN2CCc3ccc(NC(=O)C4CCCO4)cc3C2)c1 (configuration not stated),18%[46.1 µM],0%,10,-6%,1%[46.1 µM]
Nc1c(S(=O)(=O)c2ccccc2)c2nc3ccccc3nc2n1/N=C/c1cccc(O)c1,0%,-27%,-101*,14µM*,-16%
O=C(COC(=O)CNC(=O)c1ccc(Cl)c([N+](=O)[O-])c1)NC(=O)c1ccccc1,x,-24%,15,2%,x
O=C(O)COc1ccccc1/C=N/NC(=O)c1cc(-c2ccc(F)cc2)nc2ccccc12,-19%,3%,20,-31%,-24%[46.1 µM]
Cn1c2ccccc2c(=O)c2ccc(-c3ccc4c(c3)OCO4)cc21,x,-1%,81,u,x
O=C(NC1CC1)c1cccc(NC(=O)C2CC2)c1,x,-19%,-81*,5%,x
O=C(Nc1ccc(N2CCCC2)cc1)c1cccc(-c2cc3ccccc3oc2=O)c1,u,0%,-63*,-4%,u
COc1ccc(NC(=O)c2cc(S(=O)(=O)N3CCCCC3)ccc2C)cc1S(=O)(=O)N1CCOCC1,2%,-3%,-19,6%,u
CC1CCN(S(=O)(=O)N2CCC(C(=O)NCCc3ccccc3)CC2)CC1,x,-4%,-30,8%,x
SMILES,Lassa entry inh,FMDV antiviral,HCMV antiviral,HCV inhibitor,Marburg entry inh
COc1ccc(CCc2nnc(CCC(=O)N(C)Cc3ccnc4ccccc34)o2)cc1,13µM*,u,-64*,u,u
CCc1c(C)nc2ncnn2c1NCCc1ccc(OC)cc1,u,11µM*,-92*,5.6µM*,u
COc1ccc(NC(=O)c2cncc(Br)c2)cc1S(=O)(=O)N1CCCCC1,u,20µM*,u,u,u
CCCN1C(=O)/C(=C/c2ccc(C)s2)SC1=Nc1ccc(OC)cc1,u,-28%,-15,-12%,18%
Cc1cccc(NC(=O)CN2C(=O)C(c3ccccc3)=NC23CCC(C)CC3)c1 (configuration not stated),u,-27%,-61*,x,u
CC(C)(C)c1ccc(/C=C/C(=O)Nc2ccc3c(c2)OCCO3)cc1,6.5µM*,x,x,x,-27%
CN(C)S(=O)(=O)N1CCN(C(=O)N2CCOCC2)CC1,0%,x,-101*,11%,-6%
CC(C)(C)C(=O)N1CCN(CCN2C(=O)c3cccc4cccc(c34)C2=O)CC1,u,-5%,0,10%,8%
Cc1csc2nc(-c3ccc(NS(=O)(=O)c4cccc(F)c4)cc3)cn12,11%[46.1 µM],15%,-11,x,x
O=C(Nc1c(Cl)cccc1Cl)Oc1cccc2cccnc12,x,-9%,-98*,x,x
Cn1nnnc1N=N/C(=N/Nc1ccccc1)c1ccccc1,u,-6%,-86*,4µM*,1µM*
COc1cc(/C=C/C(=O)Nc2cccc(S(=O)(=O)NC3=NCCCCC3)c2)ccc1OCC#N,-28%,4%,-31,6.3µM*,u
CCn1c(SCC(=O)N/N=C/c2cc(OC)c(OC)c(OC)c2)nc2ccccc21,-16%,25µM*,-18,u,u
COc1ccc(Cn2cc(CN3CC(N4CCSCC4)CS3(=O)=O)nn2)cc1 (configuration not stated),x,-14%,-100*,x,x
N=c1c(C(=O)NCc2ccc(F)cc2)cc2c(=O)n3ccccc3nc2n1Cc1ccco1,1%,u,32,1µM*,u
Cc1ccc(-n2c(SCC(=O)Nc3cccc(S(=O)(=O)NC4=NCCCCC4)c3)nc3ccccc3c2=O)cc1,-18%,7%,-66*,u,-15%
Cc1ccc(C)n1-c1nnc(N2CCCC(C(=O)Nc3ccccc3Br)C2)s1 (configuration not stated),-5%[46.1 µM],0%,19,x,-6%[46.1 µM]
N#CC1=C2SCC(O)(c3ccccc3)N2C(=O)CC1c1ccccc1F (configuration not stated),u,u,59,u,u
CCOC(=O)N1CCN(C(=O)c2cc(-c3ccc(OCC)cc3)nc3ccccc23)CC1,4.6µM*,-5%,120,u,u
COc1ccc2c(c1)[C@@H](NC(=O)OCc1ccccc1)[C@H](C)[C@@H](c1ccccc1)N2C(=O)Nc1ccc(C(F)(F)F)cc1,x,x,-36,x,x
Cc1ccnc(Sc2ccc([N+](=O)[O-])cn2)n1,x,31%,-96*,21%,x
Cc1cc(C)c2nc(N(CCCN(C)C)C(=O)c3ccc4c(c3)OCCO4)sc2c1,u,-24%,u,11µM*,u
O=[N+]([O-])c1c(NCCCO)cc(Sc2ccc(Cl)cc2)c2nonc12,u,25µM*,-18,u,11µM*
O=C(C[C@@H]1CC[C@H](NC(=O)Cc2ccccn2)[C@@H](CO)O1)NCCc1ccccc1,x,-9%,-11,x,x
CCC(=O)N1N=C(c2ccc(NS(=O)(=O)c3ccc(C)cc3)cc2)CC1c1ccco1 (configuration not stated),x,26%,81,11µM*,x
COc1ccc(Nc2ncnc3c2cnn3-c2ccc(C)cc2)cc1Cl,20%[46.1 µM],-4%,u,x,x
COc1ccc(OC)c(/C=C/C(=O)Nc2cccc(S(=O)(=O)NC3=NCCCCC3)c2)c1,x,-2%,-18,u,x

# Screening data: PubChem, National Center for Advancing Translational Sciences (NCATS)
